A selection: hits, their analogues and other compounds. The true share with any hit is near 4.2%.
D1 antagonist: Antagonist of Human D 1 Dopamine Receptor: qHTS; D(1A) dopamine receptor (Homo sapiens), P21728; HEK293 TREx D1 cells, calcium flux, dopamine EC80; hits give low values; activity change, negative = inhibition, % at 10 µM; 360,000 tested, 3.2% active; AID 504652, 2011; in the data active means activity change below about -30%; further: on the % scale 0 is the no-effect control and ±100 the full control effect
Target sequence (P21728 whole entry, looked up): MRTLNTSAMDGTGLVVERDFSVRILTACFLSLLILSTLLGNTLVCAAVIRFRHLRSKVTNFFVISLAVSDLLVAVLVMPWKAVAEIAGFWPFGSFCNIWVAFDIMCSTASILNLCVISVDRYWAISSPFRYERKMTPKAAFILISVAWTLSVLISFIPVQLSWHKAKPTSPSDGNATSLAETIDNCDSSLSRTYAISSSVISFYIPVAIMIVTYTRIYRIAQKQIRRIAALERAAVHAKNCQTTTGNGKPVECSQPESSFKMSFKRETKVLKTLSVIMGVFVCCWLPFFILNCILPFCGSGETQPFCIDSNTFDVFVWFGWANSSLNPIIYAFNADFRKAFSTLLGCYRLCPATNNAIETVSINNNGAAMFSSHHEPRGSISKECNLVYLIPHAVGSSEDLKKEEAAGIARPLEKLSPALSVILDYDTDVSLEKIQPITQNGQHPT
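Antagonism measured as reduced calcium response to an EC80 dopamine addition following 180 s compound pre-read; cells were inducible HEK293 Trex D1 plated overnight at 30 C, read kinetically at 1 cycle/sec.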
D1 agonist: Allosteric Agonists of the Human D1 Dopamine Receptor: qHTS; D(1A) dopamine receptor (Homo sapiens), P21728; HEK293 T-REx D1 cells, calcium flux, agonist mode; activation, % at 2 µM; 360,000 tested, 1% active; AID 504660, 2011; in the data active means activation above about 30%; further: 0% is about no effect
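Tetracycline-induced HEK293 TREx D1 cells, force-coupled to calcium signalling, were dye-loaded with a no-wash calcium kit. Compound was pin-added after a 10 s baseline. Fluorescence was read kinetically at 1 cycle/s for 180 s, with calcium rises flagged as agonism.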
TRPV1 ag: HTS Assay for Compounds that Act as Agonists of the Vanilloid Receptor 1 | Transient receptor potential cation channel subfamily V member 1 (Homo sapiens), Q8NER1 | TRPV1-expressing cells, Fluo-8 calcium influx, agonist mode | AID 540275, 2011 | activation, % at 8.33 µM | 320,000 tested, 0.19% active; in the data active means activation above about 80%; inconclusive means between about 30% and that limit; further: 0% is about no effect
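Cells expressing TRPV1 were dye-loaded with Fluo-8 and read kinetically: 10 s baseline, 3 min after compound (agonist portion), then 2 min after EC20 capsaicin (allosteric enhancer portion). Calcium-bound dye fluorescence at 480/520 nm.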
D1 PAM: Potentiators of Human D1 Dopamine Receptor: qHTS; HEK293 TREx D1 cells, calcium flux, dopamine EC20 potentiation; potentiation, % at 10 µM; AID 504651, 2011; 360,000 tested, 0.036% active; D(1A) dopamine receptor (Homo sapiens), P21728; in the data active means potentiation above about 30%; further: 0% is about no effect
TRPV1 PAM: HTS Assay for Compounds that Act as Potentiators of the Vanilloid Receptor 1; Transient receptor potential cation channel subfamily V member 1 (Homo sapiens), Q8NER1; TRPV1-expressing cells, Fluo-8 calcium influx, capsaicin EC20 potentiation; potentiation, % at 8.33 µM; 320,000 tested, 0.02% active; AID 540277, 2011; in the data active means potentiation above about 80%; inconclusive means between about 30% and that limit; further: 0% is about no effect
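TRPV1-expressing cells were cultured overnight at 35.5C and loaded with Fluo-8 calcium dye for 40 to 90 min at room temperature. After a 10 s baseline, compound was added and calcium influx was read kinetically for 3 min (ex 480/em 520 nm).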
Active calls of the source: *; ! = repeats disagree.

What do the screens show for `COc1cccc(NC(=O)CN(C)C(=O)c2cccc(S(=O)(=O)N3CCN(c4ccc(F)cc4)CC3)c2)c1`?
D1 antagonist: -34*; D1 agonist: 7; TRPV1 ag: -7; D1 PAM: -12; TRPV1 PAM: 10

How did CCCCNc1nc2sc3c(c2c(=O)n1-c1cccc(Cl)c1)CCN(C)C3 do in these assays?
D1 antagonist: -39*; D1 agonist: 3; TRPV1 ag: 1; D1 PAM: -5; TRPV1 PAM: 5

What do the screens show for `O=C(Nc1ccc(OC(F)(F)F)cc1)C(NS(=O)(=O)c1cccc2nsnc12)c1ccccc1` (stereo unspecified)?
D1 antagonist: 1; D1 agonist: 4; D1 PAM: -1

How did O=Nc1c(O)n(Cc2cccc(C(F)(F)F)c2)c2ccccc12 do in these assays?
D1 antagonist: 52; D1 agonist: 69*; TRPV1 ag: 0; D1 PAM: 23; TRPV1 PAM: 2

How did Cc1noc(C)c1CSCC(=O)N(C)CC(=O)Nc1ccc(Cl)cc1 do in these assays?
D1 antagonist: -44*; D1 agonist: 3; TRPV1 ag: 1; D1 PAM: -8; TRPV1 PAM: -1

Results for CC(=O)N1CCOc2cc(S(=O)(=O)N(C)Cc3ccccc3)c(Cl)cc21 ?
D1 antagonist: -12; D1 agonist: 2; D1 PAM: 2

Results for Fc1cccc(NC(=S)NCCc2ccccc2)c1 ?
D1 antagonist: -38*; D1 agonist: 19; TRPV1 ag: inconclusive; D1 PAM: -8; TRPV1 PAM: -29

How did CCN(CC)C(=O)c1c(-c2ccccc2)oc2ccc(O)cc12 do in these assays?
D1 antagonist: -31*; D1 agonist: 1; TRPV1 ag: -6; D1 PAM: -3; TRPV1 PAM: 12

Results for COc1ccccc1N1CCN(C(=O)c2cnn(-c3cccc(Cl)c3)c2C2CCN(C(=O)OC(C)(C)C)CC2)CC1 ?
D1 antagonist: 2; D1 agonist: 1; D1 PAM: -3

Results for Cc1cccc(CNc2ncnc3ccc(-c4ccc5c(ccn5C)c4)cc23)c1 ?
D1 antagonist: -11; D1 agonist: 0; D1 PAM: 0

What do the screens show for `COCCNC(=O)CCn1c(=O)c2cc(OC)c(OC)cc2n(CC(=O)Nc2ccc(Cl)cc2F)c1=O`?
D1 antagonist: -12; D1 agonist: 0; D1 PAM: 1

How did O=C(Cc1cccc2ccccc12)NCC(=O)Nc1ccccc1F do in these assays?
D1 antagonist: -51*; D1 agonist: 1; TRPV1 ag: -3; D1 PAM: -3; TRPV1 PAM: 5

What do the screens show for `CCOc1ccccc1NC(=O)C(C)Sc1nc2c(c(=O)[nH]1)CCCC2` (stereo unspecified)?
D1 antagonist: 13; D1 agonist: 0; D1 PAM: -1

How did CSCCC(NS(=O)(=O)c1cccs1)C(=O)Nc1ccc(C)c(Cl)c1 (stereo unspecified) do in these assays?
D1 antagonist: -39*; D1 agonist: 6; D1 PAM: -4

What do the screens show for `CCOc1ccc(CC(=O)NC2CC(=O)N(c3cccc(F)c3)C2)cc1` (stereo unspecified)?
D1 agonist: -4; D1 PAM: 3

How did Cn1nnnc1SCCCNCc1cc(Cl)ccc1OCc1ccccc1 do in these assays?
D1 antagonist: -26; D1 agonist: 40*; D1 PAM: -1

What do the screens show for `Cc1ccc(CC2CC(=O)N(CCc3ccc4c(c3)OCO4)C2=O)cc1` (stereo unspecified)?
D1 antagonist: -31*; D1 agonist: 1; TRPV1 ag: 28; D1 PAM: -2; TRPV1 PAM: -8

Results for Cc1nnc(SCC(=O)NCc2ccc(N(C)C)cc2)c2nn(-c3ccccc3)c(C)c12 ?
D1 antagonist: 0; D1 agonist: 3; D1 PAM: 0

How did O=C(NCc1nc2ccccc2[nH]1)c1cccc(S(=O)(=O)N2CCOCC2)c1 do in these assays?
D1 antagonist: -24; D1 agonist: 3; TRPV1 ag: 5; D1 PAM: 0; TRPV1 PAM: 30

Results for CCCOC(=O)c1ccc(Oc2cn[nH]c2-c2ccc(OCC)cc2O)cc1 ?
D1 antagonist: -1; D1 agonist: 2; TRPV1 ag: 4; D1 PAM: -3; TRPV1 PAM: 0

Results for CCOC(=O)c1ccc(NS(=O)(=O)c2ccc3c(c2)OCCO3)cc1 ?
D1 antagonist: -36*; D1 agonist: 25; D1 PAM: -6

Results for Cc1ccc(NC(=O)CSCc2cnn(-c3ccccc3)c2-n2cccc2)c(Cl)c1 ?
D1 antagonist: 20; D1 agonist: 0; D1 PAM: 1

How did COc1ccccc1/C=C/CN1CCC(Oc2cc(C(=O)NC3CC3)ccc2OC)CC1 do in these assays?
D1 antagonist: -73*; D1 agonist: 11; TRPV1 ag: 1; D1 PAM: -5; TRPV1 PAM: 2

What do the screens show for `CCc1ccc(C(C)NC(=O)c2ccc3c(c2)OCO3)cc1` (stereo unspecified)?
D1 antagonist: -42*; D1 agonist: 6; TRPV1 ag: inconclusive; D1 PAM: 0; TRPV1 PAM: -22

What do the screens show for `COc1ccc(N2CCN(CC(O)COc3ccccc3[N+](=O)[O-])CC2)cc1` (stereo unspecified)?
D1 antagonist: -20; D1 agonist: 5; TRPV1 ag: 3; D1 PAM: -7; TRPV1 PAM: 13

Results for CCCNC(=O)CN1C(=O)c2c(c3ccccc3n2C)C1c1ccc(OC)cc1 (stereo unspecified) ?
D1 antagonist: 3; D1 agonist: -2; D1 PAM: 1

How did Cc1ccc2nc(Nc3nc(=O)c4ccccc4n3C)nc(C)c2c1 do in these assays?
D1 antagonist: -23; D1 agonist: 158*; TRPV1 ag: 0; D1 PAM: -5; TRPV1 PAM: inconclusive

How did COc1ccc(OC2CCN(S(=O)(=O)c3ccc(OC)cc3)CC2)cc1 do in these assays?
D1 antagonist: -36*!; D1 agonist: 35*; TRPV1 ag: -5; D1 PAM: -2; TRPV1 PAM: 2

Results for Cc1ccc(CNC(=O)c2sc3nc4n(c(=O)c3c2C)CCCCC4)cc1 ?
D1 antagonist: -4; D1 agonist: 1; D1 PAM: 0

Results for O=C(c1ccccc1)c1ccc2c(c1)OCCOCCOCCO2 ?
D1 antagonist: 3; D1 agonist: 8; TRPV1 ag: 0; D1 PAM: 6; TRPV1 PAM: -8

How did CN(C)c1ccc(CNCCC(Cc2ccccc2)c2ccco2)cc1 (stereo unspecified) do in these assays?
D1 antagonist: 11; D1 agonist: 47*; TRPV1 ag: 22; D1 PAM: -7; TRPV1 PAM: -4
